Screen size: about 330,000 compounds; about 4,900 (1.5%) were called active. Shown is part of a subset that was picked to be rich in actives. Values without a mark were called inactive.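 How the source made its calls: active means inhibition above the mean inhibition across the screen plus 3 SD (cut at about 25% in these data); inactive means the rest.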
Target: Platelet-activating factor acetylhydrolase (Homo sapiens) (UniProt Q13093)
Test: pPAFAH enzyme inhibitors, primary screen, biochemical, fluorescence polarization, human (AID 463082);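 further: inhibitors block binding of the rhodamine activity-based probe so polarization drops; 0% = enzyme with DMSO and 100% = wells lacking pPAFAH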
Conditions: recombinant pPAFAH, FP-rhodamine probe fluorescence polarization; at 3.39 µM; stronger effect = higher value

Sequence of Platelet-activating factor acetylhydrolase (Homo sapiens) (Q13093 whole entry, looked up): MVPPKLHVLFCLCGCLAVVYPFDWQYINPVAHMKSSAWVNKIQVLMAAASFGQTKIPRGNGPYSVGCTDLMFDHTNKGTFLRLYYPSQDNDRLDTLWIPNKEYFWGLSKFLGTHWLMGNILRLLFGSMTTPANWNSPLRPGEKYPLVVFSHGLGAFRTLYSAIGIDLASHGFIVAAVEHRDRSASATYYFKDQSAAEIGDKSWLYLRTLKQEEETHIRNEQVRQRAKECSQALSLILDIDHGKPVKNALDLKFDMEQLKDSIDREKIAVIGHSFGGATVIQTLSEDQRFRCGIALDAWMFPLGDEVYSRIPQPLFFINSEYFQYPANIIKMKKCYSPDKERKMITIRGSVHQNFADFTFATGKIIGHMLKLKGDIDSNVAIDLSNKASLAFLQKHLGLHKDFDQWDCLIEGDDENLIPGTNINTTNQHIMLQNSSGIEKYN

| SMILES | inhibition |
| --- | --- |
| CCOc1ccc(C(C(=O)NCCOC)N(CCOC)C(=O)CCC(=O)Nc2ccccn2)cc1 (centres undefined) | 5.87% |
| C=CCn1c(=S)[nH]c2nc3c(cc2c1=O)COC(C)(C)C3 | -1.93% |
| C=C(C)CNC(=O)c1ccc(OC2CCN(C(=O)COC)CC2)cc1 | -1.41% |
| CCOC(=O)C1(Cc2ccc(Cl)cc2)CCN(C(=O)C2=NNC(=O)CC2)CC1 | 1.54% |
| CC1=C(/C=C/C(C)=C/C=C/C(C)=C/C=C/C=C(C)/C=C/C=C(C)/C=C/C2=C(C)CCCC2(C)C)C(C)(C)CCC1 | 18.3% |
| O=C(Nc1ccc(-c2ccc3nncn3n2)cc1)C1CCCCC1 | 3.72% |
| CCCCn1c(N)c(N(CC)C(=O)c2ccccc2C(F)(F)F)c(=O)[nH]c1=O | -0.54% |
| CN(C(=O)COC(=O)Cc1ccccc1[N+](=O)[O-])C1CCS(=O)(=O)C1 (centres undefined) | -1.36% |
| COc1ccc(CC(=O)Nc2nc(-c3ccc(F)c(F)c3)cs2)cc1OC | -1.93% |
| COc1ccc(-c2csc(Cc3nc(O)cs3)n2)cc1 | 13% |
| Cn1c2ccccc2c2cc(/C=C(\NC(=O)c3ccccc3)C(=O)NCC(=O)O)ccc21 | 24.7% (active) |
| N#CC1=C(N)N(c2ccc(F)cc2)C(=O)C1 | -0.02% |
| O=C(O)/C(=C/c1cccnc1)NC(=O)c1ccccc1 | -3.24% |
| CCC(C)Cn1c(O)cc2nn(-c3nc4ccccc4s3)c(=O)c-2c1C (centres undefined) | 49.8% (active) |
| O=C(N/N=C/c1cccnc1)c1cc2ccccc2cc1O | 58% (active) |
| CS(=O)(=O)N1CCCC(C(=O)Nc2ccccc2C(F)(F)F)C1 (centres undefined) | -1.76% |
| CN(C)S(=O)(=O)c1cccc(NC(=S)N/N=C/C(=O)c2ccccc2)c1 | 12.9% |
| O=C(Cc1cccs1)N1CCCC(c2nc(-c3ccc(S(=O)(=O)N4CCCC4)cc3)no2)C1 (centres undefined) | 3.46% |
| COc1ccc(-n2c(SCC(=O)OC(C)C)nnc2-c2ccccn2)cc1 | 6.1% |
| C=CCNC(=O)C1CC2c3ccccc3C1c1ccccc12 (centres undefined) | 3.92% |
| O=C(NC1CCCC1)c1cc(-c2ccccc2)on1 | 8.25% |
| Cc1nn(CC(=O)Nc2ccc3c(c2)OCO3)c(C)c1[N+](=O)[O-] | -3.11% |
| Cc1cc(C)c(C2C3=C(Nc4c2c(C)nn4-c2ccccn2)c2ccccc2C3=O)c(C)c1 (centres undefined) | -8.35% |

| SMILES | inhibition |
| --- | --- |
| O=C(CSc1ncnc2c1oc1ccccc12)NC1CCCC1 | -0.51% |
| CCOC(=O)c1c(N=CN(C)C)c(C#N)c2n1CCCC2 | -0.32% |
| CCOc1ccc(OCC)c(-c2c(=O)n(OCc3ccc(Cl)cc3)c3ccccc3[n+]2[O-])c1 | 5.98% |
| COc1cc2ccccc2cc1C(=O)Nc1ccc(N2CCOCC2)cc1 | 11.2% |
| COC/C=C/C1=CC2=CC(=O)C(C)(OC(=O)CCC(=O)OC)C(=O)C2=CO1 (centres undefined) | 32.3% (active) |
| Oc1c(Cl)cc(Cl)c(Cl)c1Cc1c(O)c(Cl)cc(Cl)c1Cl | 68.2% (active) |
| COCCNC(=O)c1snc2ccc(Cl)cc12 | -0.4% |
| CC(=O)c1ccc(NC(=O)CCc2nnc3ccc(NCc4ccco4)nn23)cc1 | -0.96% |
| Oc1cccc(/C=N/Nc2ccc(Cl)nn2)c1O | 54.6% (active) |
| Cc1ccc2cc(/C=N/Nc3ccc(C(=O)O)cc3)c(Cl)nc2c1 | 34% (active) |
| COC(=O)c1c(C)oc(C)c1S(=O)(=O)NCc1ccc(Cl)cc1 | -8.68% |
| N#CC1(NC(=O)COC(=O)Cc2n[nH]c(=O)c3ccccc23)CCCCC1 | 0.43% |
| CC1CC1C(=O)OCC(=O)Nc1cccc(F)c1 (centres undefined) | 13.3% |
| O=C(NCCCN1CCCC1=O)c1cccc(S(=O)(=O)NCc2ccccc2)c1 | 5.61% |
| CCC(=O)NC(=Nc1nc2ccccc2s1)NC(=O)CC | 1.11% |
| COc1ccc(CCOC(=O)CNC(=O)c2ccc(Cl)cc2Cl)cc1 | -0.13% |
| O=C(N/N=C/c1cccnc1)c1ccc(NC(=O)c2ccc(F)cc2)cc1 | -2.91% |
| C=CCn1cnc2scc(-c3ccccc3)c2c1=O | 0.46% |
| COCCn1c(SC(C)C(=O)NC2CC2)nnc1-c1cccc(C)c1 (centres undefined) | -1.49% |
| COc1cc(CN2CCC(C(N)=O)CC2)ccc1OCc1ccccc1 | 0.32% |
| Cc1ccc(S(=O)(=O)NCC(=O)NNC(=O)c2ccc(Br)cc2)cc1C | -3.03% |
| COc1cc(C2CC(=O)N3CN(Cc4ccccc4)CSC3=C2C#N)ccc1OCc1ccccc1 (centres undefined) | 35.3% (active) |
| CCCCC(=O)Nc1ccc2c(c1)C(=O)NC2=O | 34.6% (active) |

| SMILES | inhibition |
| --- | --- |
| O=C(CCCN1C(=O)CCC1=O)Nc1ccc(Cl)c(C(F)(F)F)c1 | 5.28% |
| COc1ccccc1N1CC(C(=O)NCCN2C(=O)S/C(=C\c3cccnc3)C2=O)CC1=O (centres undefined) | 4.51% |
| Cc1ccc(C(=O)N/C(=C/c2cccs2)C(=O)NCC2CCCO2)cc1 (centres undefined) | -4.31% |
| O=C1N[C@H](Cc2c[nH]c3ccccc23)COC(=O)[C@H](Cc2ccc(F)cc2)C/C=C\C[C@H]1CC(=O)N(CCO)Cc1ccccc1 | 21.3% |
| Cc1cc(/C=C(/C#N)C(=O)Nc2ccc(Cl)cc2)c(C)n1-c1cccnc1 | 0.95% |
| CC(C)(C)NC(=O)C(c1ccc(Cl)cc1)N(CCO)C(=O)c1snc(C(N)=O)c1N (centres undefined) | -1.41% |
| CC1CCCCC1NC(=O)COC(=O)Cc1ccc(Cl)cc1 (centres undefined) | 35.3% (active) |
| Cc1noc(C)c1C(=O)OC(C)C(=O)Nc1ccc2c(c1)OCO2 (centres undefined) | 1.18% |
| COc1ccccc1OCCC(=O)OCC(=O)NC(=O)NC(C)(C)C | 2.65% |
| O=C(COc1ccc(S(=O)(=O)NCc2ccccc2)cc1)N1CCOCC1 | 4.78% |
| COc1ccc(NCc2nnc(SCc3ccccc3)n2-c2ccc(OC)cc2)cc1 | 2.01% |
| O=C(CCCN1C(=O)/C(=C/c2ccccc2)SC1=S)Nc1ccc(O)cc1 | 3.48% |
| CC1Cc2ccccc2N1S(=O)(=O)c1cccc(C(=O)OCC(=O)N2CCOCC2)c1 (centres undefined) | 8.16% |
| COc1ccc(NC(=O)CNC(=O)Cc2ccccc2)cc1OC | 1.61% |
| Cc1ccc(S(=O)(=O)N2CCN(C(=O)COC(=O)c3c(C)cc(C)cc3C)CC2)c(C)c1 | 0.75% |
| O=C(COc1ccc(NC(=O)c2ccccc2[N+](=O)[O-])cc1)c1ccc(F)cc1 | 0.54% |
| Cc1ccc2cc(/C=N/NC(=O)[C@@H]3CCCN3)c(Cl)nc2c1 | 3.82% |
| COc1ccc(C(CNC(=O)c2ccc(S(=O)(=O)Nc3ccccc3C)cc2)N2CCOCC2)cc1 (centres undefined) | 33.2% (active) |
| CC(=O)Nc1ccc(S(=O)(=O)Nc2ccc(N3CCCCC3)cc2)cc1 | 27.6% (active) |
| COc1ccc(OC)c(-c2csc(NC(=O)COC(=O)C3CC3)n2)c1 | 5.42% |
| CC(=O)Nc1ccc(S(=O)(=O)N2CCN(C(=O)c3ccccc3F)CC2)cc1 | -5.31% |
| CC(=O)Nc1ccc(S(=O)(=O)Nc2ccc(N3CCOCC3)c(F)c2)cc1 | 5.29% |
| O=C(Cc1ccccc1)NC(=S)Nc1ccc(N2CCCCC2)cc1 | 28.6% (active) |

| SMILES | inhibition |
| --- | --- |
| COc1ccc(OC)c(NC(=O)C2CCCN2S(=O)(=O)c2cccc3nsnc23)c1 (centres undefined) | 1.9% |
| Cc1cc(C(=O)CSc2nc(N)cc(=O)[nH]2)c(C)n1Cc1ccco1 | 13.6% |
| C=C(C)COc1ccc(-c2n[nH]c(C)c2-c2ccccc2OC)c(O)c1 | 26.2% (active) |
| N#CCc1c(C#N)c(N)nc(N2CCCC2)c1C#N | -3.2% |
| CCc1ccc(N2CC(O)=C(c3nc4ccccc4c(=O)[nH]3)C2=N)cc1 | -1.78% |
| C/C(=N\Nc1cccc(C(=O)O)c1)c1ccc2c(c1)Nc1ccccc1S2 | 32.8% (active) |
| CCn1c(Cc2cccs2)nnc1SCC(=O)c1ccc(C)cc1 | 9.49% |
| COC(=O)c1ccc(C(NC(=O)OCc2ccccc2)/C(F)=C/[C@@H](C)C(=O)O)cc1 (some centres undefined) | 6.41% |
| Cn1ncc(N2CCN(S(=O)(=O)c3ccc(Br)cc3)CC2)c(Cl)c1=O | -5.38% |
| O=C(C1CCN(Cc2ccc(Cl)cc2)CC1)N1CCN(Cc2ccc3c(c2)OCO3)CC1 | 6.74% |
| CCn1c(SCC(=O)Nc2sc(C)c(C)c2C#N)nnc1C1CC1 | 1.95% |
| COc1ccccc1NC(=O)Nc1nnc(Cc2ccc(F)cc2)s1 | 1.88% |
| CC(C)(C)OC(=O)NCCCC1=CC2=CC(=O)C(C)(OC(=O)c3ccco3)C(=O)C2=CO1 (centres undefined) | 33.5% (active) |
| Cc1ccc2nc(SCC(=O)Nc3cccc4ccccc34)nc(=O)n2c1 | 3.47% |
| CC(C)(C)OC(=O)C[C@H]1C/C=C\C[C@@H](CC(=O)N[C@H](CO)Cc2ccccc2)C(=O)NC[C@@H](c2ccccc2)OC1=O | 1.87% |
| COC(=O)c1onc(-c2c(OC)cc(OC)cc2OC)c1C(=O)OC | -0.73% |
| COc1cccc(NC(=O)NCCN2CCCCC2)c1 | 3.86% |
| COCC(C)NC(=O)c1ccc(-n2nc(C(F)(F)F)cc2-c2cccs2)cc1 (centres undefined) | 35.9% (active) |
| COc1ccc(S(=O)(=O)N(C)CC(=O)N2CCCC2)cc1 | -1% |
| COc1ccccc1C(=O)Nc1ccc(Nc2ccccc2)cc1 | 2.35% |
